In ChEMBL document CHEMBL5606458, “ASAP - ZIKV NS2B-NS3 protease fluorescence single point” (2024):
The campaign covered roughly 2,700 compounds. About 160 (5.9%) showed an effect of 50% or more. The full list was thinned out, with strong results kept by preference.

Target: Nonstructural protein 3 (Zika virus) (UniProt A0A024AXB9)
[1] = PRVABC59, Concentration 50.0 uM, Number of replicates 1.0
[2] = PRVABC59, Concentration 10.0 uM, Number of replicates 1.0

Sequence of Nonstructural protein 3 (Zika virus) (A0A024AXB9 as listed by the source): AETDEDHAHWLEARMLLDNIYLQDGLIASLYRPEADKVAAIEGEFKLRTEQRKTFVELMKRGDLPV

c1ccc2sc(C3CCN(Cc4c[nH]c5ccccc45)CC3)nc2c1
inhibition (PRVABC59, Concentration 49.5 uM, Number of replicates 2.0, Standard deviation 0.0213310257935456 %): 83.5%
inhibition (PRVABC59, Concentration 99.01 uM, Number of replicates 2.0, Standard deviation 0.10666052376433739 %): 89.1%
inhibition (PRVABC59, Concentration 198.0 uM, Number of replicates 2.0, Standard deviation 0.03774199707932348 %): 90.7%

COC(=O)c1csc2cc(C(=O)N3CCCc4cc(CCN)ccc43)[nH]c12
inhibition (PRVABC59, Concentration 49.5 uM, Number of replicates 2.0, Standard deviation 0.9658024514724747 %): 6.59%
inhibition (PRVABC59, Concentration 99.01 uM, Number of replicates 2.0, Standard deviation 0.02626726469114151 %): 17.1%
inhibition (PRVABC59, Concentration 198.0 uM, Number of replicates 2.0, Standard deviation 0.028287616021359725 %): 35.6%

c1ccc2c([C@H]3CCN(C[C@H]4CCOC4)C3)c[nH]c2c1
inhibition (PRVABC59, Concentration 49.5 uM, Number of replicates 2.0, Standard deviation 3.5400839111105795 %): 4.89%
inhibition (PRVABC59, Concentration 99.01 uM, Number of replicates 2.0, Standard deviation 2.681337995191051 %): 11.3%
inhibition (PRVABC59, Concentration 198.0 uM, Number of replicates 2.0, Standard deviation 1.591884445207739 %): 20.9%

CS(=O)(=O)c1ccc(N2CCNCC2)cc1NC(=O)c1cccc2ncccc12
inhibition (PRVABC59, Concentration 49.5 uM, Number of replicates 2.0, Standard deviation 1.82855821855933 %): 11.9%
inhibition (PRVABC59, Concentration 99.01 uM, Number of replicates 2.0, Standard deviation 4.882597086209548 %): 19.4%
inhibition (PRVABC59, Concentration 198.0 uM, Number of replicates 2.0, Standard deviation 6.745947359627227 %): 12.5%

CCn1ccnc(N2CC[C@@H](CC(N)=O)C2)c1=O
inhibition (PRVABC59, Concentration 49.5 uM, Number of replicates 2.0, Standard deviation 2.578637589312797 %): 7.29%
inhibition (PRVABC59, Concentration 99.01 uM, Number of replicates 2.0, Standard deviation 2.4095461189610305 %): 15.8%
inhibition (PRVABC59, Concentration 198.0 uM, Number of replicates 2.0, Standard deviation 1.1815224976183896 %): 30.8%

Cc1cnccc1NC(=O)c1cccn(C[C@@H]2CCNC2)c1=O
inhibition (PRVABC59, Concentration 49.5 uM, Number of replicates 2.0, Standard deviation 1.3483593644559142 %): 2.86%
inhibition (PRVABC59, Concentration 99.01 uM, Number of replicates 2.0, Standard deviation 1.4355155911348652 %): 4.88%
inhibition (PRVABC59, Concentration 198.0 uM, Number of replicates 2.0, Standard deviation 0.7536456684870648 %): 8.2%

CNC(=O)c1cc(Cl)ccc1NS(=O)(=O)c1cccc(Oc2ccccc2)c1
inhibition (PRVABC59, Concentration 49.5 uM, Number of replicates 2.0, Standard deviation 3.0665234385287206 %): 9.77%
inhibition (PRVABC59, Concentration 99.01 uM, Number of replicates 2.0, Standard deviation 2.7531252049731103 %): 15.8%
inhibition (PRVABC59, Concentration 198.0 uM, Number of replicates 2.0, Standard deviation 3.162284112918565 %): 28.1%

CNC(=O)c1cc(C#N)ccc1NS(=O)(=O)c1ccc(Oc2ccccc2Cl)cc1
inhibition (PRVABC59, Concentration 49.5 uM, Number of replicates 2.0, Standard deviation 1.5671297466159566 %): 15.1%
inhibition (PRVABC59, Concentration 99.01 uM, Number of replicates 2.0, Standard deviation 1.4439402403900108 %): 25.1%
inhibition (PRVABC59, Concentration 198.0 uM, Number of replicates 2.0, Standard deviation 0.43015410765006534 %): 58.3%

CNC(=O)c1cc(Cl)c(OC)cc1NS(=O)(=O)c1ccc(Oc2ccccc2Cl)cc1
inhibition (PRVABC59, Concentration 49.5 uM, Number of replicates 2.0, Standard deviation 2.6404535290867552 %): 34.2%
inhibition (PRVABC59, Concentration 99.01 uM, Number of replicates 2.0, Standard deviation 0.459760751442422 %): 79.4%
inhibition (PRVABC59, Concentration 198.0 uM, Number of replicates 2.0, Standard deviation 0.11085228072983687 %): 89.8%

CCc1ccc(NS(=O)(=O)c2ccc(Oc3ccccc3Cl)cc2)c(C(=O)NC)c1
inhibition (PRVABC59, Concentration 49.5 uM, Number of replicates 2.0, Standard deviation 1.2139175769082269 %): 14.3%
inhibition (PRVABC59, Concentration 99.01 uM, Number of replicates 2.0, Standard deviation 1.880844587297581 %): 19.5%
inhibition (PRVABC59, Concentration 198.0 uM, Number of replicates 2.0, Standard deviation 1.9898788215700518 %): 28.9%

Cc1cc(NS(=O)(=O)c2ccc(Oc3ccccc3Cl)cc2)c(C(=O)NCC(F)(F)F)cc1F
inhibition (PRVABC59, Concentration 49.5 uM, Number of replicates 2.0, Standard deviation 1.109661109382951 %): 38%
inhibition (PRVABC59, Concentration 99.01 uM, Number of replicates 2.0, Standard deviation 0.5262974754243883 %): 43.1%
inhibition (PRVABC59, Concentration 198.0 uM, Number of replicates 2.0, Standard deviation 0.754567504357695 %): 32.6%

CNC(=O)c1cc(Cl)c(F)cc1NS(=O)(=O)c1ccc(Oc2ccccc2Cl)cc1
inhibition (PRVABC59, Concentration 49.5 uM, Number of replicates 2.0, Standard deviation 0.22897404989083275 %): 53.5%
inhibition (PRVABC59, Concentration 99.01 uM, Number of replicates 2.0, Standard deviation 0.1399302344544729 %): 88.1%
inhibition (PRVABC59, Concentration 198.0 uM, Number of replicates 2.0, Standard deviation 0.21988651500230783 %): 90.5%

NC(=O)c1ccccc1NS(=O)(=O)c1ccc(Oc2ccccc2Cl)cc1
inhibition (PRVABC59, Concentration 49.5 uM, Number of replicates 2.0, Standard deviation 0.8239548725855442 %): -1.32%
inhibition (PRVABC59, Concentration 99.01 uM, Number of replicates 2.0, Standard deviation 0.884539787208196 %): 2%
inhibition (PRVABC59, Concentration 198.0 uM, Number of replicates 2.0, Standard deviation 0.6321029239261367 %): 31.5%

O=S(=O)(Nc1ccc(Cl)cc1)c1ccc(Oc2ccccc2Cl)cc1
inhibition (PRVABC59, Concentration 49.5 uM, Number of replicates 2.0, Standard deviation 0.5562375850821631 %): 7.5%
inhibition (PRVABC59, Concentration 99.01 uM, Number of replicates 2.0, Standard deviation 0.1909474772903637 %): 13.8%
inhibition (PRVABC59, Concentration 198.0 uM, Number of replicates 2.0, Standard deviation 0.9464347944699606 %): 26.1%

CNC(=O)c1cc(Cl)ccc1NS(=O)(=O)c1ccc(Oc2ccccc2Cl)cc1
inhibition (PRVABC59, Concentration 49.5 uM, Number of replicates 2.0, Standard deviation 4.182044982903414 %): 16.8%
inhibition (PRVABC59, Concentration 99.01 uM, Number of replicates 2.0, Standard deviation 0.7456984587318506 %): 44.5%
inhibition (PRVABC59, Concentration 198.0 uM, Number of replicates 2.0, Standard deviation 0.5270959053225787 %): 31.5%

O=Cc1ccc(N2CCC(C(=O)N3CCC(N4CCc5ccccc5C4)CC3)CC2)cc1
inhibition [1]: 31.7%

NS(=O)(=O)c1nc(C(=O)N2CCc3c(CO)cccc32)n2ccccc12
inhibition (PRVABC59, Concentration 49.5 uM, Number of replicates 2.0, Standard deviation 0.7415262579040602 %): 14.9%
inhibition (PRVABC59, Concentration 99.01 uM, Number of replicates 2.0, Standard deviation 0.42632784815485236 %): 16%
inhibition (PRVABC59, Concentration 198.0 uM, Number of replicates 2.0, Standard deviation 0.11314911538628655 %): 22.8%

O=Cc1ccc(N2CCC(C(=O)NCCc3ccccc3[N+](=O)[O-])CC2)cc1
inhibition [1]: 31.8%

O=Cc1ccc(N2CCC(C(=O)Nc3ncc(Br)cc3O)CC2)cc1
inhibition [1]: 63.3%

CC(=O)Nc1cccc(CNC(=O)C2CCN(c3ccc(C=O)cc3)CC2)c1
inhibition [2]: 37.6%

O=Cc1ccc(N2CCC(C(=O)Nc3cccc(Br)n3)CC2)cc1
inhibition [1]: 69.5%

O=Cc1ccc(N2CCC(C(=O)Nc3ccc(Br)cc3O)CC2)cc1
inhibition [1]: 36.5%

O=Cc1ccc(N2CCC(C(=O)NCc3cccc(-c4ccccc4)c3)CC2)cc1
inhibition [2]: 66.7%

O=Cc1ccc(N2CCC(C(=O)NC[C@H](O)c3ccc(O)c(O)c3)CC2)cc1
inhibition [1]: 37%

CC1CCN(CCCCNC(=O)C2CCN(c3ccc(C=O)cc3)CC2)CC1
inhibition [1]: 38.3%

O=Cc1ccc(N2CCC(C(=O)NCCc3ccc(O)c(O)c3)CC2)cc1
inhibition [1]: 48.5%

O=Cc1ccc(N2CCC(C(=O)NCCN3CCc4ccccc43)CC2)cc1
inhibition [1]: 67.9%

O=Cc1ccc(N2CCC(C(=O)NCCC3CCN(Cc4ccccc4)CC3)CC2)cc1
inhibition [1]: 36.7%
